Source: PubChem BioAssay (Tox21)
Activity calls are given as the source filed them. The call rests on the fitted dose curve; in most records, active means well fitted curve in the direction sought with a large enough effect in the repeat runs; inconclusive means weak or mixed curves; inactive means flat fitted curve, though single readings scatter.

assay: qHTS assay to test for compound auto fluorescence at 590 nm (red) in HepG2 cells (AID 720674); conditions: HepG2 autofluorescence, red 540/590 nm, 1 h; series mostly up to 91.3 µM; fluorescence, relative to Rose Bengal: at the top concentration
Excerpt: U.S. Tox21 Program National Center for Advancing Translational Sciences [NCATS] NIH Chemical Genomics Center [NCGC] U.S. Environmental Protection Agency [EPA] National Institutes of Environmental Health Sciences [NIEHS] National Toxicology Program [NTP] U.S. Food and Drug Administration [FDA] Tox21 Assay Overview: Compound auto fluorescence often interferes with screening of the compound library against various biological targets and signaling pathways. Some of these compounds may have fluorophoric properties. Such properties may interfere with the assay outputs resulting in false positives and/or negatives. To decrease such complications and ensure the compound activities are relevant in terms of biological response, the Tox21 10K compound library was screened for auto fluorescence. From the fluorophores used as reporter signals in our screening assays, the auto fluorescence equivalencies of compounds against three fluorophores have been evaluated: Triamterene, Fluorescein and Rose Bengal sodium for blue, green and red fluorescence, respectively. The fluorescence intensities were measured using Excitation/Emission wavelengths at 405/460nm, 485/535nm and 540/590nm for blue, green and red labels, respectively. This assay includes the red fluorescence data.
Tox21 Assay Protocol Summary: 2,000 HepG2 cells in 5 uL of culture medium (MEM containing 10% FBS) per well were dispensed into black wall/clear bottom 1536-well plates using a Multidrop Combi Dispenser (ThermoFisher Scientific, Waltham, MA). The assay plates were incubated overnight at 37 C to allow cell attachment to the well bottom, followed by the transfer of 23 nL compound or DMSO vehicle by a pintool work station (Kalypsys , San Diego, CA). After the assay plates were incubated for 1 hr at 37 C and 5% CO2, fluorescence intensities in the assay plates were measured by an Envision (PerkinElmer, Shelton, CT) plate reader using three labels for measuring blue, green and red fluorescence at […] 460, 535 and 590 nm respectively.
On the % scale 0 is the no-effect control and ±100 the full control effect.

Row | SMILES | outcome | fluorescence, relative to Rose Bengal
1 | Cc1ccc(C(=O)C(C)CN2CCCCC2)cc1 (stereo not given) | inactive | –
2 | CC1=CCC(C(C)C)C=C1 (stereo not given) | – | -0.208% (inactive)
3 | Nc1cnn([C@@H]2O[C@H](CO)[C@@H](O)[C@H]2O)c(=O)n1 | – | -0.0107% (inactive)
4 | NC1CCN(c2nc3c(cc2F)c(=O)c(C(=O)O)cn3-c2ccc(F)cc2F)C1 (stereo not given) | – | -0.481% [at 46 µM] (inactive)
5 | CC(=O)[C@@]1(O)CC[C@H]2[C@@H]3C[C@H](C)C4=CC(=O)CC[C@]4(C)[C@H]3CC[C@@]21C | – | 0.115% [at 46 µM] (inactive)
6 | NCCCOCCOCCOCCCN | – | -0.0593% (inactive)
7 | CN1CCN(C2=Nc3ccccc3Sc3ccc(Cl)cc32)CC1 | – | -0.0613% [at 46 µM] (inactive)
8 | CC(=O)O[C@@H]1C(=O)O[C@@H]2[C@H]1OC(=O)[C@@H]2OC(C)=O | – | 0.0498% [at 46 µM] (inactive)
9 | CC1(C)[C@H]2CC[C@]1(C)[C@H](O)C2 | inactive | –
10 | C=C(C)C(=O)OCCN(C)C | – | 0.0009% (inactive)
11 | CNS(=O)(=O)Cc1ccc2[nH]cc(CCN(C)C)c2c1 | – | 0.0579% [at 46 µM] (inactive)
12 | CCCCCCCCN(C)C | – | 0.149% (inactive)
13 | C=CCCCCCC | – | 0.417% (inactive)
14 | CCCCOCCOCCOCCOCCO | – | 0.0802% (inactive)
15 | CCN(CC)C(C)=O | – | 0.139% [at 95.7 µM] (inactive)
16 | O=S(=O)(O)c1ccc(O)c2ncccc12 | – | -0.121% (inactive)
17 | O=C(C(=O)c1ccc(Br)cc1)c1ccc(Br)cc1 | – | -0.609% [at 18.6 µM] (inactive)
18 | CCCCCC(CO)CCC (stereo not given) | – | 0.162% (inactive)
19 | N[C@H]1C(O)O[C@H](CO)[C@H](O)[C@@H]1O (stereo not given in full) | – | -0.0528% (inactive)
20 | O=C(Nc1ccccc1)OCC(CN1CCCCC1)OC(=O)Nc1ccccc1 (stereo not given) | – | -0.654% [at 18.6 µM] (inactive)

Row | SMILES | outcome | fluorescence, relative to Rose Bengal
21 | CN(c1nccc(=O)[nH]1)C1CCN(c2nc3ccccc3n2Cc2ccc(F)cc2)CC1 | – | -0.308% [at 46 µM] (inactive)
22 | CCC(=O)OC(C)(C)C1CC=C(C)CC1 (stereo not given) | – | 0.0125% (inactive)
23 | COCCO | – | 0.627% (inactive)
24 | CCOC(=O)C1=NN(c2ccccc2)C(=O)C1 | – | 0.352% (inactive)
25 | Cn1c(N)nc2nc[nH]c2c1=O | – | -0.0559% (inactive)
26 | CC(C)(C)c1cc(CO)cc(C(C)(C)C)c1O | – | -0.106% [at 95.7 µM] (inactive)
27 | O=C(c1ccc(O)cc1)c1ccc(O)cc1 | – | 0.0094% (inactive)
28 | CN(C)CCCNCCCN | – | 0.011% (inactive)
29 | Cc1c(Cn2ccnc2)c2ccccc2n1CCC(=O)O | – | -0.868% [at 46 µM] (inactive)
30 | CCOC(=O)C1=C(C)NC(C)=C(C(=O)OC)C1c1cccc([N+](=O)[O-])c1 (stereo not given) | – | 0.283% [at 46 µM] (inactive)
31 | CCCC[C@H]1CN(CC2CCOCC2)C(=O)OC12CCN(C1(C)CCN(C(=O)c3c(C)ncnc3C)CC1)CC2 | – | -0.0909% (inactive)
32 | CC[C@H](C)[C@@H](C(=O)O)n1sc2ccccc2c1=O | – | 0.0025% (inactive)
33 | CCCCCOC(=O)c1ccc(O)cc1 | – | -0.189% [at 95.7 µM] (inactive)
34 | Oc1ccc(C(O)CNCCCCCCNCC(O)c2ccc(O)c(O)c2)cc1O (stereo not given) | – | 0.236% [at 46 µM] (inactive)
35 | Cc1ccc(C(N)=O)cc1N | – | -0.0055% (inactive)
36 | COc1ccc([C@@H]2Sc3ccccc3N(CCN(C)C)C(=O)[C@@H]2OC(C)=O)cc1 | – | -0.159% [at 46 µM] (inactive)
37 | CC(=O)/C(C)=C/C1C(C)=CCCC1(C)C (stereo not given) | – | 0.18% (inactive)
38 | O=c1[nH]cnc2ccccc12 | – | 0.0479% [at 95.7 µM] (inactive)
39 | Cc1ncsc1CCO | – | -0.911% (inactive)
40 | Oc1ccc(Cc2ccccc2)cc1 | – | 0.12% (inactive)
